High-throughput results from PubChem BioAssay.
Pol eta inh = qHTS for Inhibitors of Polymerase Eta; recombinant Pol eta, fluorescent DNA replication assay; Potency, µM (titrated, usually from 114 µM), for the others: at the highest dose activity change, negative = inhibition, most hits filed as inhibitors; actives 1.2% (n = 390,000); further: potency means the concentration at half of the fitted maximal effect; on the % scale 0 is the no-effect control and ±100 the full control effect
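Pol eta at 10 nM preincubated with compounds 15 min at room temperature; reaction started with fluorescent substrate (50 nM final) and read kinetically at 0 and 10 min.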
12-LOX inh = Primary qHTS assay for inhibitors of human arachidonate 12S-lipoxygenase (ALOX12): Round 2. actives 1.1% (n = 580,000). Potency, µM (highest dose often 108 µM), without a hit: at the highest dose activity change, negative = inhibition, hits mostly inhibitors. purified 12hLO, xylenol orange hydroperoxide absorbance. Polyunsaturated fatty acid lipoxygenase ALOX12 (Homo sapiens), P18054; further: potency means the concentration at half of the fitted maximal effect; on the % scale 0 is the no-effect control and ±100 the full control effect
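Purified human 12hLO (150 nM final) in 25 mM Hepes, 0.01% Triton X-100, pH 7.0 was preincubated 15 min at room temperature with compound. Then 40 uM arachidonic acid was added, 30 min. Hydroperoxide was read by Fe-XO absorbance ratio 573/405 nm.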
PI5P4Ka inh = qHTS for Inhibitors of phosphatidylinositol 5-phosphate 4-kinase (PI5P4K); Phosphatidylinositol 5-phosphate 4-kinase type-2 alpha (Homo sapiens), P48426; PI5P4Kalpha enzyme, ADP-Glo luminescence, 60 min; hits give low values; max response, %; actives 1.2% (n = 330,000); AID 652105, 2013; active means max response of -50% or lower; inconclusive means between -30% and -50%; inactive means -30% or higher; further: value at the top dose of about 77 µM; on the % scale 0 is the no-effect control and ±100 the full control effect
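qHTS, 1536-well: enzyme/substrate mix, compound by pin tool, 5 microM ATP final; RT 60 min; ADP-Glo reagents 1 (45 min) then 2 (30 min); luminescence.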
POLB inh = qHTS Assay for Inhibitors of DNA Polymerase Beta | P06746 | actives 1.3% (n = 340,000) | Pol beta primer extension/strand displacement, fluorescence kinetic | AID 485314, 2010 | Potency, µM (titrated, usually from 114 µM), for the others: top-dose activity change, negative = inhibition, most hits filed as inhibitors; further: potency means the concentration at half of the fitted maximal effect; on the % scale 0 is the no-effect control and ±100 the full control effect
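Pol beta (10 nM) was preincubated with compound for 15 min at room temperature. The reaction was then started with 50 nM substrate and read immediately and after a further 10 min at room temperature.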
POLI inh = qHTS for Inhibitors of Polymerase Iota; DNA polymerase iota (Homo sapiens), Q9UNA4; Pol iota fluorescent replication assay, 10 min; Potency, µM (titrated, usually from 115 µM), inactives show at the highest dose activity, negative = inhibition, most hits filed as inhibitors; actives 1% (n = 390,000); AID 588590, 2011; further: potency means the concentration at half of the fitted maximal effect
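Pol iota at 10 nM preincubated 15 min with compounds at room temperature; reaction started with fluorescent substrate, 50 nM final. Fluorescence read kinetically at 0 and 10 min; buffer-only wells as negative control.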
POLK inh = qHTS for Inhibitors of Polymerase Kappa. DNA polymerase kappa (Homo sapiens), Q9UBT6. Potency, µM (series often up to 107 µM), without a hit: at the top dose activity, negative = inhibition, actives largely listed as inhibitors. actives 0.53% (n = 400,000). purified Pol kappa, fluorescent DNA synthesis assay, 10 min; further: potency means the concentration at half of the fitted maximal effect; on the % scale 0 is the no-effect control and ±100 the full control effect
Target sequence (Q9UBT6 whole entry, looked up): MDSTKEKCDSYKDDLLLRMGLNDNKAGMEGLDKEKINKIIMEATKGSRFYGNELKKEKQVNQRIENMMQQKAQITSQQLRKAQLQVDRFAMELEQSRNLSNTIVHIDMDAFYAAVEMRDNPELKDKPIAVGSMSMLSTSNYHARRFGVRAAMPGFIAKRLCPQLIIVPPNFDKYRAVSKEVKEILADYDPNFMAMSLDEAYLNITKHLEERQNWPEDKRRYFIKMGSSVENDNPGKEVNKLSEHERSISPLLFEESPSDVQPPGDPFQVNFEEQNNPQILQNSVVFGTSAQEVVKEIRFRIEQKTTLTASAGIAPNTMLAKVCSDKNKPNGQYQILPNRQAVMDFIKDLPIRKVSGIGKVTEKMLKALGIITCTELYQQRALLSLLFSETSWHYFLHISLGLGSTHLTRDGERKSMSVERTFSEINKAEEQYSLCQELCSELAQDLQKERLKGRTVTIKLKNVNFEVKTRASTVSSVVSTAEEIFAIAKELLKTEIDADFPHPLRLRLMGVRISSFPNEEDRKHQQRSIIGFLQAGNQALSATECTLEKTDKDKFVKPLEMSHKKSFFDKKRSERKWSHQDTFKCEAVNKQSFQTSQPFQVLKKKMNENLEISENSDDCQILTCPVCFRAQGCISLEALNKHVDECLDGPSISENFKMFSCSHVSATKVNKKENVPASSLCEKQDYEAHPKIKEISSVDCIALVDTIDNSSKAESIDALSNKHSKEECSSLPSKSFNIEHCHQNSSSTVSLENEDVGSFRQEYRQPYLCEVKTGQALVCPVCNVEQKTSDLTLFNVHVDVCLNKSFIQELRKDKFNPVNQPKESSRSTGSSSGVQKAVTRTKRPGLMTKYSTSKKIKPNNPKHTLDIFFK
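Kinetic fluorescence screen: compound preincubated 15 min RT with 10 nM enzyme; 50 nM substrate (final) initiates; reads at 0/10 min.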
* marks the source's active call; other numbers are inactive results; ? = inconclusive; . = no result shown; ! = a repeat was not active; [ ] = another dose, or the depositor's remark. Sampled rows, rich in hits. Any-hit rate of the full collection: about 2.9%. Unless noted, the call rests on the fitted dose curve; in most records, active means well fitted inhibition curve with a large enough effect; inconclusive means small, poorly fitted or top-dose-only effect, or another doubt; inactive means no such curve, though single readings can be large or run the other way.

SMILES	Pol eta inh	12-LOX inh	PI5P4Ka inh	POLB inh	POLI inh	POLK inh
COc1cccc(NC(=O)c2sc3ncnc(N(C)c4ccccc4)c3c2C)c1	.	15%	.	.	.	.
CCN(CC)CCN(C(=O)c1ccc2c(c1)OCCO2)c1nc2c(Cl)cccc2s1	-13%	35µM*	2	16%	-2%	-1%
CC(CC(=O)Nc1ncc([N+](=O)[O-])s1)c1ccccc1 (configuration not stated)	2%	?	-28	-9%	17%	-20%
Cc1cc(C)c2cc(CN(Cc3nnnn3C3CCCCC3)CC3CCCO3)c(=O)[nH]c2c1 (configuration not stated)	-14%	11µM*	.	-9%	3%	-5%
CC1CCN(C(=O)Nc2ccc3nc(-c4ccco4)c(-c4ccco4)nc3c2)CC1	.	.	.	.	14µM*	8.9µM*
CCOC(=O)CC(=O)CSc1ccc2nnc(-c3cccc(F)c3)n2n1	-3%	-22%	.	3%	-6%[58.9 µM]	-18%
O=C(O)CN1C(=O)/C(=C\c2ccccc2OCc2ccccc2)SC1=S	79µM*	?	-15	.	.	.
C=CCn1c2ccccc2c(=O)c2cc(C#Cc3ccccn3)ccc21	5%	-19%	-29	.	?	0%
NS(=O)(=O)c1ccc(N=Nc2c(O)c(C(=O)O)cc3ccccc23)cc1	40µM*	?	-95*	35µM*	?	-9%
Cc1ccc(-n2ncc3c(NCC4CCCO4)ncnc32)cc1 (configuration not stated)	.	-16%	.	.	.	.
CN(Cc1ccccc1)C(=O)C1CCN(S(C)(=O)=O)CC1	-2%	19%	9	?	27%	8%
O=C(O)c1cccc(NC(=S)NC(=O)c2ccc(-c3ccc(Cl)cc3)o2)c1	?	13µM*	-19	?	?	-31%
CCOC(=O)c1cnc2nc(-c3ccncc3)nn2c1C	.	7%	.	.	.	.
Cc1ccncc1-c1c(C)nn2c1N(Cc1ccc(C(=O)O)cc1)CCC2	.	16µM*	.	.	.	.
NC(=O)c1ccc2c(=O)n3c(-c4cc(Cl)c(N)c(Cl)c4)csc3nc2c1	?	-29%	-10	?	50µM*	-2%
CC(C)(C)C1CCc2sc(C(=O)NCc3cnc(-c4ccccc4)s3)cc2C1 (configuration not stated)	.	-13%	.	.	.	.
CS(=O)(=O)N1N=C(c2cccc(O)c2)CC1c1ccco1 (configuration not stated)	.	-28%	.	.	.	.
O=C(NC(=S)Nc1ccc(N2CCOCC2)cc1)c1ccccc1	5%	?	-1	-2%	5%	-2%
COc1ccc(C)cc1NC(=O)COc1ccc(C(=O)Nn2c(C)ccc2C)cc1	.	-10%	.	.	.	.
CCn1nc(C(=O)N(C)CCOc2cccc(C)c2)c2ccccc2c1=O	.	29%	.	.	.	.
N#C/C(=C/c1ccco1)C(N)=S	-10%	0%	-59*	20µM*	?	-8%
O=c1c2c3c(sc2nc2n1CCCCC2)C(O)CCC3 (configuration not stated)	-13%	-5%	2	?	116%	1%
COc1ccc(OC)c(NC(=O)COC(=O)c2cc(C)nc3ccccc23)c1	.	3%	.	.	.	.
COc1cccc(-c2cc(NC=O)c3ncc(-c4ccc(OC)c(OC)c4)n3c2)c1	.	?	-54*	.	.	.
CCNC(=O)NC(=O)C(C)Sc1nnc(-c2ccccc2)n1CC (configuration not stated)	.	-7%	.	.	.	.
SMILES	Pol eta inh	12-LOX inh	PI5P4Ka inh	POLB inh	POLI inh	POLK inh
CC(C)c1cccc(OCCN2CCCC2)c1	-19%	0.63µM*	-2	2%	31%	-15%
CC(=O)NCCNC(=O)c1ccc2ccccc2n1	.	8%	.	.	.	.
C/C(=N\NC(=O)c1ccc(C)cc1C)c1ccc2c(c1)OCO2	-12%	17%	3	14%	6%	-11%
N#CC(C(=O)Nc1ccccc1Cl)C(=O)c1ccccc1Cl (configuration not stated)	.	2%	.	.	.	.
O=C(CCC1CCCN(C(=O)c2ccc3cc[nH]c3c2)C1)N1CCN(c2ccccn2)CC1 (configuration not stated)	-6%	-8%	0	40µM*	-4%	8%
COc1ccccc1N(C)S(=O)(=O)c1ccc(C(=O)Nc2ccc(C(C)C)cc2)cc1	.	-7%	.	.	.	.
O=C(C1=C(O)C(=O)N(CC2CCCO2)C1c1cccc(Cl)c1)c1ccco1 (configuration not stated)	9%	28µM*	-2	55%	-8%	-5%
CSCCC(NS(=O)(=O)c1ccc(C)c(C(=O)O)c1)C(=O)O (configuration not stated)	?	-16%	0	25µM*	-22%	-15%
COc1cccc(/C=C2\Oc3cc(OCC(=O)N4Cc5ccccc5C[C@H]4C(=O)O)ccc3C2=O)c1	50µM*	.	?	2%	?	-31%
O=C(c1ccc(F)cc1)N1CCC(c2nn(-c3ccc(Cl)cc3)c(=O)[nH]2)CC1	.	35µM*	.	.	.	.
COCCNc1nc(-c2ccc(N3CCCC3=O)cc2)cs1	.	11µM*	.	.	.	.
CC(O)c1ccc(-c2ccc(CNCc3ccccn3)o2)cc1 (configuration not stated)	.	27%	.	.	.	.
Cn1c(=O)c2c(nc(Cl)n2CC(=O)NCC23CC4CC(CC(C4)C2)C3)n(C)c1=O	.	13%	.	.	.	.
Cc1coc2c(C)c3oc(=O)c(CCC(=O)NCCN4CCOCC4)c(C)c3cc12	-17%	7%	1	26%	51%	13%
NCCCC[C@H]1NC(=O)[C@H](CCC(=O)O)NC(=O)c2cc([N+](=O)[O-])cc(I)c2OCC[C@@H](C(N)=O)NC1=O	-98%	.	?	-9%	8.9µM*	3.5µM*
COc1ccc(/C=C/C(=O)c2ccc(OC(C)C(=O)O)cc2)cc1O (configuration not stated)	.	-47%	.	.	.	.
COc1ccc(NCc2cc3ccc(OC)cc3n(CC(=O)Nc3cc(Cl)ccc3C)c2=O)cc1	-9%	-14%	.	-1%	27%	-6%
Cn1nc(C(=O)OCC(=O)Nc2ccc(OCc3ccccc3)cc2)c2ccccc2c1=O	.	-9%	.	.	.	.
CCCCc1ccc(Nc2nnc(SCC(=O)NC(C)(C)C)s2)cc1	.	-2%	.	.	.	.
CCOc1ccc(NC(=O)CSc2oc(-c3ccc(C)cc3)nc2S(=O)(=O)c2ccc(C)cc2)cc1	79µM*	-20%	.	3.2µM*	10%	1%
O=C1c2ccccc2C(=Cc2cccnc2)c2ccccc21	-27%	-25%	-54*	.	.	.
OCCc1cnccn1	.	10%	.	.	.	.
COc1cccc2cc(C(=O)C3=C(O)C(=O)N(Cc4ccco4)C3c3cccnc3)oc12 (configuration not stated)	3.5µM*	.	0	-1%	4%	-12%
Cc1cc(NC(=O)CSCC(=O)OCC(=O)c2cccc(Br)c2)no1	-30%	112%	-62*	.	?	-29%
Cc1c(OCC(=O)NC(Cc2ccc(Cl)cc2)C(=O)O)ccc2c1oc(=O)c1ccccc12 (configuration not stated)	50µM*	?	0	0%	5%	-17%
O=C(Cn1c(=O)n(Cc2ccco2)c(=O)c2c3c(sc21)CCCCC3)Nc1ccccc1	50µM*	?	.	32µM*	13µM*	?
